# Several values for one entry are separate records, joined by “and”; a condition that tells them apart may be missing. Equal entries are not always repeated. Results filed as inconclusive are left out. Activity calls are given as the source filed them. How the source made its calls: active means hit-call score of the fitted dose curve at least 0.9, where 1 is the maximum; inconclusive means response in the unintended direction; inactive means score below 0.9.
# Legend:
# [1] = molecular target: human Dual Specificity Protein Phosphatase 3 (DUSP3), DUSP3 (gene 1845) (UniProt P51452); test: NVS_ENZ_hDUSP3: NovaScreen (NVS) Enzymatic Assay for human Dual Specificity Protein Phosphatase 3 (DUSP3) (AID 2283152);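 further: phosphatase activity of recombinant human DUSP3 on a fluorogenic substrate without cells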
# Sequence of human Dual Specificity Protein Phosphatase 3 (DUSP3), DUSP3 (gene 1845) (P51452 whole entry, looked up): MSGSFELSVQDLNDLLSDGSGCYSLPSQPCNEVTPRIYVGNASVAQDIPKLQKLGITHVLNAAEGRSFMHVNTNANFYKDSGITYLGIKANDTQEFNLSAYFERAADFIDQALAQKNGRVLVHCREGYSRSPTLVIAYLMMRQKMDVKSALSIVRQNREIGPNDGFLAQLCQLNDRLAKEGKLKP
# In short: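 Cell-free assay with recombinant human DUSP3 and fluorogenic substrate, read by fluorescence intensity. Primary screen ran duplicate at 25 uM; actives followed up in concentration series; loss of signal versus DMSO scored.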
# [2] = molecular target: human Esterase Plasma (ES), BCHE (gene 590) (UniProt P06276); test: NVS_ENZ_hES: NovaScreen (NVS) Enzymatic Assay for human Esterase Plasma (ES) (AID 2283157)
# Sequence of human Esterase Plasma (ES), BCHE (gene 590) (P06276 whole entry, looked up): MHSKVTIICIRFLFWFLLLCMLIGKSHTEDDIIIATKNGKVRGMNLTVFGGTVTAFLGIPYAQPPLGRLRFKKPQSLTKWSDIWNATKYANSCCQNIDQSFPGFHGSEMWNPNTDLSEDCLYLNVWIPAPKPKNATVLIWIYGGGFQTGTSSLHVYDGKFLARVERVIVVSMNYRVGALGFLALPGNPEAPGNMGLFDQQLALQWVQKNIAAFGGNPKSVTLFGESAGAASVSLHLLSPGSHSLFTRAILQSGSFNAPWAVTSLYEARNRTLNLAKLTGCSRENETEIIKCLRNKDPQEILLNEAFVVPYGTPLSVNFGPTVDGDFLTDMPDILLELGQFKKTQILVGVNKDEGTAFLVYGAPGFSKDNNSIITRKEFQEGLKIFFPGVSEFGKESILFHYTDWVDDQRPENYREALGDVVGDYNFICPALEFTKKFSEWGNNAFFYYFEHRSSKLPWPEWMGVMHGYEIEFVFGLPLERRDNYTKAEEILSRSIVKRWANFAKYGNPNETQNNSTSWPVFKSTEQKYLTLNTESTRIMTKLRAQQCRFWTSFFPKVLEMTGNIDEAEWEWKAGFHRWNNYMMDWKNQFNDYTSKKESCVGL
# In short: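 Chemicals were added to plasma-extracted human enzyme in a cell-free format, and activity was read colorimetrically after 0.25 hour. Activity loss was referenced to DMSO; concentration-response top dose was 50 uM.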
# [3] = molecular target: human Ephrin type-A Receptor 1 (EphA1), EPHA1 (gene 2041) (UniProt P21709); test: NVS_ENZ_hEphA1: NovaScreen (NVS) Enzymatic Assay for human Ephrin type-A Receptor 1 (EphA1) (AID 2283158);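 further: activity is signal loss versus DMSO meaning EphA1 kinase inhibition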
# Sequence of human Ephrin type-A Receptor 1 (EphA1), EPHA1 (gene 2041) (P21709 whole entry, looked up): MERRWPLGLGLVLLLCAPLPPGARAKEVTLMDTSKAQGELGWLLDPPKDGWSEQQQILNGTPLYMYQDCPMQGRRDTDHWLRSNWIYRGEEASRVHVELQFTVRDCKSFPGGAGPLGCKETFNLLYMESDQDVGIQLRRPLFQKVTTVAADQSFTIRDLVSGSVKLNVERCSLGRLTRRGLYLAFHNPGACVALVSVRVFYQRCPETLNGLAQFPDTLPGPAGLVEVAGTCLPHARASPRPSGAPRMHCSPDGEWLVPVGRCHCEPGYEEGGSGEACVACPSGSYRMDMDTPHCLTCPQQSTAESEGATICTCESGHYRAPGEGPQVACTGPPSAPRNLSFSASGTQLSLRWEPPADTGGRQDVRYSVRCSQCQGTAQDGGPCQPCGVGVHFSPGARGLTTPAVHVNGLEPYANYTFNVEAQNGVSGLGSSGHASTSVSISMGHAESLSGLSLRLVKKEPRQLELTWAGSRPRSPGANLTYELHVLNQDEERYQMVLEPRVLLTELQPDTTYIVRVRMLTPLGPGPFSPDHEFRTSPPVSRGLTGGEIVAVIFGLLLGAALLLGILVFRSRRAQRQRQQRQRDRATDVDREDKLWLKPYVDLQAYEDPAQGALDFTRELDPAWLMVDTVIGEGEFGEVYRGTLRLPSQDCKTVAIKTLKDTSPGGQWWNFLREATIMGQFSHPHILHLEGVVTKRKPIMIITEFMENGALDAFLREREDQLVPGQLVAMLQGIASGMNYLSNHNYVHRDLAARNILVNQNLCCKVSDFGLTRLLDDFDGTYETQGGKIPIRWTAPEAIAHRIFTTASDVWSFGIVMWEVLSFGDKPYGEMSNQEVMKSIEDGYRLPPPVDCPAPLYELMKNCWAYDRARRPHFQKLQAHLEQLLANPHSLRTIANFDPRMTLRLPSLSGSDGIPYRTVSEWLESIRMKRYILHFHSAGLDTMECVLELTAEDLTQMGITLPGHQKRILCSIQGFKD
# In short: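 Here the EphA1 protein is recombinant and the substrate fluorescent, with electrophoretic separation before fluorescence detection at 1 hour. Signal loss against DMSO defines activity; plate controls included; follow-up concentration series reach 50 uM.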
# [4] = molecular target: human Casein Kinase 1-delta (CK1D), CSNK1D (gene 1453) (UniProt P48730); test: NVS_ENZ_hCK1D: NovaScreen (NVS) Enzymatic Assay for human Casein Kinase 1-delta (CK1D) (AID 2283148)
# Sequence of human Casein Kinase 1-delta (CK1D), CSNK1D (gene 1453) (P48730 whole entry, looked up): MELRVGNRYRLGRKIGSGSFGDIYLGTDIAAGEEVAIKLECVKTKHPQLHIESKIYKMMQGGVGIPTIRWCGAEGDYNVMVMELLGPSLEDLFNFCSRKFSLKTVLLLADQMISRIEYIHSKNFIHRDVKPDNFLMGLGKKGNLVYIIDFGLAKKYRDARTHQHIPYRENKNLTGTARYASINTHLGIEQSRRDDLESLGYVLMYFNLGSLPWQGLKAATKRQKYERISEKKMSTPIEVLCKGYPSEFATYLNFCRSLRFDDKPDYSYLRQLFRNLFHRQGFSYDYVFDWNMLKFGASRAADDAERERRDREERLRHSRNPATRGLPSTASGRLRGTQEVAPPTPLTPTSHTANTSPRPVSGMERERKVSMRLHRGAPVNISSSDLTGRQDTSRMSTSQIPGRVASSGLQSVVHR
# In short: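 Recombinant human CK1-delta, cell-free; fluorescent substrate with electrophoretic mobility-shift separation of product, read 1 h after dosing. Single 25 uM duplicate screen, then concentration-response up to 50 uM; loss of signal vs DMSO.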
# [5] = molecular target: Glycogen synthase kinase-3 beta (Homo sapiens) (UniProt P49841); test: NVS_ENZ_hGSK3b: NovaScreen (NVS) Enzymatic Assay for human Glycogen Synthase Kinase-3 beta (GSK3b) (AID 2283165)
# Sequence of Glycogen synthase kinase-3 beta (Homo sapiens) (P49841 whole entry, looked up): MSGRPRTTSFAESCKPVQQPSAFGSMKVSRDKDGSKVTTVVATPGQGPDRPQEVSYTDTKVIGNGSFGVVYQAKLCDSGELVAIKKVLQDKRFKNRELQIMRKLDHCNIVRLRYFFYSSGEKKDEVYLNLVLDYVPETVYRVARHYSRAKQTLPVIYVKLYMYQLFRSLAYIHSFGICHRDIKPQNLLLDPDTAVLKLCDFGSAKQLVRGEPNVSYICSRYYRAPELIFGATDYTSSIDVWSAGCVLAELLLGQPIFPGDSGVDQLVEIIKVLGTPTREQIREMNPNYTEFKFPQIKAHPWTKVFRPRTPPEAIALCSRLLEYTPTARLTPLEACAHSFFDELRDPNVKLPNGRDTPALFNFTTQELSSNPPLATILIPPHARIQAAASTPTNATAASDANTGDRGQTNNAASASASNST
# In short: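 Recombinant enzyme with specific fluorescent substrate, 1 h, product separated by electrophoretic mobility shift. Primary duplicate screen at 25 uM; actives (e.g. 30% inhibition) followed in singleton concentration-response to 50 uM. Signal loss fitted versus DMSO.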
# [6] = molecular target: human Caspase 8 (CASP8), CASP8 (gene 841) (UniProt Q14790); test: NVS_ENZ_hCASP8: NovaScreen (NVS) Enzymatic Assay for human Caspase 8 (CASP8) (AID 2283146)
# In short: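 E. coli-expressed enzyme was used in a cell-free fluorogenic substrate assay read 1 h after dosing. Loss of signal was scored relative to DMSO, and the primary screen was run in duplicate at 25 uM.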
# [7] = molecular target: human Caspase 4 (CASP4), CASP4 (gene 837) (UniProt P49662); test: NVS_ENZ_hCASP4: NovaScreen (NVS) Enzymatic Assay for human Caspase 4 (CASP4) (AID 2283143)
# Sequence of human Caspase 4 (CASP4), CASP4 (gene 837) (P49662 whole entry, looked up): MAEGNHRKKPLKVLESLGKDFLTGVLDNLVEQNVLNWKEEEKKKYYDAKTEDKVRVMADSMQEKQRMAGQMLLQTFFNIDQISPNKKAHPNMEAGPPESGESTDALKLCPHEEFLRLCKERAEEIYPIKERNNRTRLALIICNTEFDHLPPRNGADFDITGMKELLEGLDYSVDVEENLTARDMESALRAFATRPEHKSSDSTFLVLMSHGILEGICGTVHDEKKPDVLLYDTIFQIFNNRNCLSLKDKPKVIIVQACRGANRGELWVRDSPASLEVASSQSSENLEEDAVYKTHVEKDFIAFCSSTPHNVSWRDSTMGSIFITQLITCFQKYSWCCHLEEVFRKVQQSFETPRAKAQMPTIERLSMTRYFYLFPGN
# In short: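 The cell-free assay used E. coli-expressed enzyme with a fluorogenic substrate, read 2 h after dosing. Signal loss was scored versus DMSO. Screening was in duplicate at 25 uM, then singleton concentration-response up to 50 uM.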
# [8] = molecular target: human AKT serine/threonine Kinase 2 (AKT2), AKT2 (gene 208) (UniProt P31751); test: NVS_ENZ_hAKT2: NovaScreen (NVS) Enzymatic Assay for human AKT serine/threonine Kinase 2 (AKT2) (AID 2283141)
# Sequence of human AKT serine/threonine Kinase 2 (AKT2), AKT2 (gene 208) (P31751 whole entry, looked up): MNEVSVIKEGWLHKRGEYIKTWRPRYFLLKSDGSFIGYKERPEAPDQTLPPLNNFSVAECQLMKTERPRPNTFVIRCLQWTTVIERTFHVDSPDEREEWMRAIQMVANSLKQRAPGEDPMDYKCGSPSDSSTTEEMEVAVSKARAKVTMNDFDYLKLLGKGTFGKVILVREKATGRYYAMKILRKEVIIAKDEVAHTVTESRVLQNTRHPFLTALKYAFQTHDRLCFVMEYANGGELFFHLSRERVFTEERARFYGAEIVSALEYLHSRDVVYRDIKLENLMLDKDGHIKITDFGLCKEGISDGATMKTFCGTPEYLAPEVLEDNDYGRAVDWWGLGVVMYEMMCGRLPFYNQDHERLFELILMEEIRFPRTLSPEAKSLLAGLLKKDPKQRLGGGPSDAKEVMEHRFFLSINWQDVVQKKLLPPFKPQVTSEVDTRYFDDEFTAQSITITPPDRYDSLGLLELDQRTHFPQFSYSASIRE
# In short: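 Cell-free fluorescence/electrophoretic mobility shift readout of recombinant human AKT2 activity, 1 h after chemical dosing. Duplicate primary screen at 25 uM, then singleton concentration-response up to 50 uM; loss of signal versus DMSO baseline.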
# [9] = molecular target: human FYN Proto-Oncogene, Src family Tyrosine Kinase (Fyn), FYN (gene 2534) (UniProt P06241); test: NVS_ENZ_hFyn: NovaScreen (NVS) Enzymatic Assay for human FYN Proto-Oncogene, Src family Tyrosine Kinase (Fyn) (AID 2283161)
# In short: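 Recombinant enzyme with fluorescent substrate, product separated by electrophoretic mobility shift; read 1 h after dosing. Duplicate 25 uM single-point screen, actives retested in concentration series; loss of signal vs DMSO.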
# [10] = molecular target: Mitogen-activated protein kinase 3 (Homo sapiens) (UniProt P27361); test: NVS_ENZ_hMAPK3: NovaScreen (NVS) Enzymatic Assay for human Mitogen-Activated Protein Kinase 3 (MAPK 3) (AID 2283177)
# Sequence of Mitogen-activated protein kinase 3 (Homo sapiens) (P27361 whole entry, looked up): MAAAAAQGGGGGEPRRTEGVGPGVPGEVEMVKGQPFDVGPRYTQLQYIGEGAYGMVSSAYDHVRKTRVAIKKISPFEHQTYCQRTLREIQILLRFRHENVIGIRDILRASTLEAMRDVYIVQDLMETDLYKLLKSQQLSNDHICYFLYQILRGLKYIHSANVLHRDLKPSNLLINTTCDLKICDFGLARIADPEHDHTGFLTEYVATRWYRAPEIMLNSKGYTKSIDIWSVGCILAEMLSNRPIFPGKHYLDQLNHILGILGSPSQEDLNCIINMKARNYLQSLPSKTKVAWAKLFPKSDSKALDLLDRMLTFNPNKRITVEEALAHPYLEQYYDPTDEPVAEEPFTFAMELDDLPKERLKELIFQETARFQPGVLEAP
# In short: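 Cell-free enzymatic assay with recombinant protein and specific substrate; fluorescence and electrophoretic mobility shift read-out 1 h after dosing. Primary screen duplicate at 25 uM; actives then run in concentration-response up to 50 uM, loss of signal versus DMSO.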
# [11] = molecular target: CDK2 (gene 1017) (UniProt P24941); test: NVS_ENZ_hCDK2: NovaScreen (NVS) Enzymatic Assay for human Cyclin-Cependent Kinase 2 (CDK2) (AID 2283144)
# In short: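 Cell-free recombinant human CDK2 with fluorescent substrate, product separated by electrophoretic mobility shift; 1 hr read. Primary screen at 25 uM in duplicate, actives retested in concentration-response up to 50 uM; loss of signal versus DMSO.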
# [12] = molecular target: human c-Jun N-terminal Kinases (JNK2), MAPK9 (gene 5601) (UniProt P45984); test: NVS_ENZ_hJNK2: NovaScreen (NVS) Enzymatic Assay for human c-Jun N-terminal Kinases (JNK2) (AID 2283171)
# In short: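 Cell-free recombinant human JNK2 activity assay; fluorescent substrate and product separated by electrophoretic mobility shift, read 1 h after dosing. Primary duplicate screen at 25 uM; actives run in concentration-response up to 50 uM, relative to DMSO.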
# [13] = molecular target: human Colony Stimulating Factor 1 Receptor (CSF1R), CSF1R (gene 1436) (UniProt P07333); test: NVS_ENZ_hCSF1R: NovaScreen (NVS) Enzymatic Assay for human Colony Stimulating Factor 1 Receptor (CSF1R) (AID 2283150)
# In short: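 Cell-free recombinant human CSF1R kinase with fluorescent substrate, product separated by electrophoretic mobility shift; read 1 h after dosing. Primary screen at 25 uM in duplicate, actives then in concentration-response up to 50 uM, relative to DMSO.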
# [14] = molecular target: human MAP Kinase-Activated Protein Kinase 2 (MAPKAPK2), MAPKAPK2 (gene 9261) (UniProt P49137); test: NVS_ENZ_hMAPKAPK2: NovaScreen (NVS) Enzymatic Assay for human MAP Kinase-Activated Protein Kinase 2 (MAPKAPK2) (AID 2283178)
# Sequence of human MAP Kinase-Activated Protein Kinase 2 (MAPKAPK2), MAPKAPK2 (gene 9261) (P49137 whole entry, looked up): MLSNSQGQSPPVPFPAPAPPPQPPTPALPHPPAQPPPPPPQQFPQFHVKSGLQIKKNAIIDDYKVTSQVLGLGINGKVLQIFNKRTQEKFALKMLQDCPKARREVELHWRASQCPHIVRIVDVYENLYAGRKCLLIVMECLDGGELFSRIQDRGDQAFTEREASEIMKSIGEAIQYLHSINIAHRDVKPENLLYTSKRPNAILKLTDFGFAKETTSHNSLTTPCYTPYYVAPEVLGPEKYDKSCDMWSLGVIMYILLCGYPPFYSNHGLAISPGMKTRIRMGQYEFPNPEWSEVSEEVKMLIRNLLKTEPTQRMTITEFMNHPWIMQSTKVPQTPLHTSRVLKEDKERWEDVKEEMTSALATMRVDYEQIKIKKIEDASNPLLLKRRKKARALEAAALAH
# In short: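 Cell-free recombinant human MAPKAPK2 activity measured by fluorescence with electrophoretic mobility shift separation of substrate and product, 1 hr after dosing. Loss of signal versus DMSO; primary screen at 25 uM, concentration-response up to 50 uM.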
# [15] = molecular target: human Elastase, ELANE (gene 1991) (UniProt P08246); test: NVS_ENZ_hElastase: NovaScreen (NVS) Enzymatic Assay for human Elastase (AID 2283153)
# Sequence of human Elastase, ELANE (gene 1991) (P08246 whole entry, looked up): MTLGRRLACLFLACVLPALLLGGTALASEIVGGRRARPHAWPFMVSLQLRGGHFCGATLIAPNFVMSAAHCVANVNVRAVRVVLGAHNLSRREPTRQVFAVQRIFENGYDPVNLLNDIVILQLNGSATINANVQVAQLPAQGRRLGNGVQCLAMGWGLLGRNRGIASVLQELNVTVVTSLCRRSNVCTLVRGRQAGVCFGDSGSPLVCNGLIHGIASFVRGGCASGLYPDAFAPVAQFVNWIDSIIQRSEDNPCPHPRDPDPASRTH
# In short: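 Cell-free elastase from human neutrophils, 1.5 h after dosing, activity read by absorbance. Primary screen in duplicate at 25 uM; hits (e.g., 30% inhibition) rerun in singleton concentration-response up to 50 uM, fitted versus DMSO.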
# [16] = molecular target: Histone deacetylase 3 (Homo sapiens) (UniProt O15379); test: NVS_ENZ_hHDAC3: NovaScreen (NVS) Enzymatic Assay for human Histone Deacetylase 3 (HDAC3) (AID 2283163)
# Sequence of Histone deacetylase 3 (Homo sapiens) (O15379 whole entry, looked up): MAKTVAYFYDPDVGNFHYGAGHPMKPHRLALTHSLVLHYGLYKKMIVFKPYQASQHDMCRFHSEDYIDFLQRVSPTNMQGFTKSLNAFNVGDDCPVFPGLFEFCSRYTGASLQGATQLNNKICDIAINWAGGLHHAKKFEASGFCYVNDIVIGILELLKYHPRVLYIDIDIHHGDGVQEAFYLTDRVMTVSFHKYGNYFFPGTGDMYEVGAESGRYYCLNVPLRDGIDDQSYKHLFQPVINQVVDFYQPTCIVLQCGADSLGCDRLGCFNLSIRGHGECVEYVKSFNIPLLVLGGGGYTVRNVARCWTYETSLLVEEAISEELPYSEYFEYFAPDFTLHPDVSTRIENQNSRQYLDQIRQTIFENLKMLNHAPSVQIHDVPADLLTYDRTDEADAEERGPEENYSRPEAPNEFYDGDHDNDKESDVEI
# In short: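 Recombinant human HDAC3 with fluorescent substrate, 1 h after dosing; product separated from substrate by electrophoretic mobility shift and read by fluorescence. Primary screen at 25 uM in duplicate; actives (e.g. ≥30% inhibition) retested in concentration-response up to 50 uM.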
smiles,measurement,setting,value
OCc1c[nH]c2ccccc12,AC50,[1],19.5 µM (active) and 15.4 µM (active)
same,AC50,[2],15.3 µM (active) and 19.1 µM (active)
same,outcome,[3],inactive
O=C(O)c1cccc(C[C@@H]2COc3ccc(OCc4nc5cc(F)ccc5s4)cc3[C@@H]2O)c1,outcome,[4],inactive
same,outcome,[5],inactive
CCCCCCCCN(C)C,outcome,[6],inactive
same,outcome,[2],inactive
same,outcome,[3],inactive
CCCc1ccccc1,outcome,[4],inactive
CCCCCCCCCC,outcome,[1],inactive
same,outcome,[2],inactive
CC(C)C(=O)Nc1ccc([N+](=O)[O-])c(C(F)(F)F)c1,outcome,[7],inactive
CCCCCCCC/C=C\CCCCCCCC(=O)OC[C@@H](O)[C@H]1OC[C@H](O)[C@H]1O,AC50,[8],42.1 µM (active)
same,outcome,[7],inactive
same,outcome,[9],inactive
same,outcome,[5],inactive
same,outcome,[10],inactive
C=CCc1cc(S(=O)(=O)c2ccc(O)c(CC=C)c2)ccc1O,outcome,[1],inactive
CCCC(CCC)C(=O)O,outcome,[8],inactive
same,outcome,[11],inactive
same,outcome,[9],inactive
same,outcome,[5],inactive
same,outcome,[12],inactive
same,outcome,[10],inactive
O=C(O)[C@H](O)[C@@H](O)C(=O)O,outcome,[4],inactive
Cc1ncc([C@@H](CCCCCCc2ccc3c(n2)NCCC3)CC(=O)O)cn1,outcome,[13],inactive
same,outcome,[5],inactive
same,outcome,[14],inactive
CCCCCCOC(=O)CC(CC(=O)OCCCCCC)(OC(=O)CCC)C(=O)OCCCCCC,outcome,[1],inactive
same,outcome,[15],inactive
CCCCCCCCCCCCCCCCOS(=O)(=O)O,outcome,[1],inactive
same,AC50,[15],4.2 µM (active)
CCN(CC)C(=S)SSC(=S)N(CC)CC,outcome,[1],inactive
same,outcome,[2],inactive
CC(C)CCCCCCOC(=O)C1CCCCC1C(=O)OCCCCCCC(C)C (centres undefined),outcome,[6],inactive
same,outcome,[15],inactive
S=P(N1CC1)(N1CC1)N1CC1,AC50,[1],20.3 µM (active) and 26.1 µM (active)
same,outcome,[3],inactive
CC(C)CC(C)O (centres undefined),AC50,[7],8.65 µM (active)
Cc1nc(-c2ccccn2)ncc1C(=O)Nn1cc(C)c2cc(F)ccc21,outcome,[8],inactive
same,outcome,[3],inactive
same,outcome,[16],inactive
O=c1[nH]cnc2c1ncn2[C@H]1CC[C@@H](CO)O1,outcome,[8],inactive
same,AC50,[11],25 µM (active)
same,outcome,[4],inactive
same,outcome,[3],inactive
same,outcome,[16],inactive
same,outcome,[5],inactive
same,outcome,[10],inactive

# — PubChem BioAssay (EPA / NIEHS)
